# Compounds with a hit are over-represented: about 3.9% of the library has one in this group of screens.
# 3CLpro inhibitor: SARS-CoV 3CLpro protease inhibition; AID 1706; recombinant SARS-CoV 3CLpro, quenched FRET peptide cleavage; inhibition, % at 6 µM; 290,000 tested, 0.14% active; P0C6X7; in the data active = inhibition above about 12%
# Bead autofluor: counter-screen for toxin protease inhibitors: compound fluorescence; compound autofluorescence counterscreen, microsphere flow cytometry; stronger effect = higher value; fluorescence intensity (concentration not given with the values); 360,000 tested, 3.1% active; in the data active = fluorescence intensity above about 16000; inconclusive = no clear call, values can overlap the other calls
# BoNT A protease: inhibitors of Botulinum neurotoxin A light chain protease; inhibition, % at 10 µM; 360,000 tested, 0.17% active; multiplex microsphere protease substrate cleavage, flow cytometry; also: plate controls were buffer without enzyme for full effect and enzyme alone for no effect
# BoNT F protease: BoNT F light chain protease inhibition | Multiplex microsphere protease cleavage assay, flow cytometry | inhibition, % at 10 µM | 360,000 tested, 0.22% active; in the data active = inhibition above about 35%, passing the limit was not always enough; inconclusive = no clear call, values can overlap the other calls; also: plate controls were buffer without enzyme for full effect and enzyme alone for no effect
# CCHF vOTU inh: CCHFV vOTU protease inhibition | 370,000 tested, 0.55% active | inhibition, % at 11.5 µM | Pep-AMC fluorescence; in the data active = inhibition above about 30%; also: 0% = vehicle wells with enzyme and 100% = no enzyme wells
# Anthrax LF prot: anthrax lethal factor protease inhibition; inhibition, % at 10 µM; P15917; 360,000 tested, 0.12% active; AID 588501; multiplex microsphere protease cleavage assay, LF; also: plate controls were buffer without enzyme for full effect and enzyme alone for no effect
# Active calls of the source: *; ? = inconclusive; nt = no result given; ! = a repeat was not active. Rule as the data show it, unless noted: active = inhibition above about 30%; inconclusive = no clear call, values can overlap the other calls; inactive = below that.
SMILES,3CLpro inhibitor,Bead autofluor,BoNT A protease,BoNT F protease,CCHF vOTU inh,Anthrax LF prot
CC1=C(C#N)C(NC(=O)C(C)(C)C)(C(F)(F)F)C(=O)N1 (stereo not drawn),0,21687*,-2,-4,3,-1
COC(=O)c1ccccc1NC(=O)Oc1ccc(C(C)C)cc1,0,24059*,-1,-4,nt,-3
CC(C)(C)c1ccc(C(=O)N2CCN(c3ccc(N4CCOCC4)nn3)CC2)cc1,nt,4090,1,2,-36,-4
CCCSc1nnc(C(C)C)n1N,0,22250*,?,3,-2,-1
Fc1ccc(C(c2nnnn2CCc2ccccc2)N2CCCc3ccccc32)cc1 (stereo not drawn),4,5148,-2,-33,11,-6
Cc1ccc(C(=O)Cn2c(C)cc(C)c(C#N)c2=O)cc1,1,7594,-9,-105,2,-2
O=C(CCNS(=O)(=O)c1ccc(Br)s1)NC1CCCC1,-1,24053*,-2,-1,-8,1
Cc1cccc(NC(=O)c2cc(S(=O)(=O)NCc3ccco3)ccc2F)c1C,-5,23011*,2,1,7,1
Cc1oc2c(c1C(=O)Nc1ccc(C(=O)O)cc1)CCCC2,0,17117*,-1,1,-6,-2
CN1CCc2c(c(N3CCCCC3)nc3n[nH]c(N)c23)C1,-4,20525*,?,-3,-10,-1
COC(=O)c1ccc(Oc2nc(Nc3ccccc3)nc(N(C)C)n2)cc1,5,20995*,-4,-6,12,0
CN(C)c1ccc(/C=N/NC(=O)c2nnn(-c3nonc3N)c2COc2ccc(F)cc2)cc1,5,3819,3,27,6,32*
Cc1ccc(CNC(=O)C2CCN(S(=O)(=O)N3CCCC3)CC2)cc1,-2,6035,-3,-9,-6,0
COC(=O)CSc1nnc(-c2ccncc2)n1N,-3,19048*,2,0,-4,-3
O=C1Nc2ccccc2/C1=C\c1cccn1-c1ccc(OC(F)(F)F)cc1,7,24253*,-2,-6,11,-5
Clc1ccc(/C=N/Nc2nnc(Cl)c3ccccc23)cc1,3,10256,0,-3,-17,-2
CCc1c(C)sc(NC(=O)c2ccco2)c1C#N,5,4295,1,-2,11,-2
COc1cccc2cc(C(=O)C3=C(O)C(=O)N(CCCN4CCOCC4)C3c3ccncc3)oc12 (stereo not drawn),3,nt,nt,nt,nt,nt
Cc1ccc(S(=O)(=O)NC(=O)Nc2ccc(OC(F)F)cc2)cc1,-5,nt,nt,nt,4,nt
CN1CCN(Cc2c(O)ccc3c(-c4ccccc4)cc(=O)oc23)CC1,0,23428*,?,-2,-12,-4
Nc1ccc(CNc2ncn[nH]2)cc1,4,3261,1,-2,-4,-4
COc1ccc(/C=C(/C(=O)Nc2ccccc2C(=O)NC(C)C)c2ccccc2)cc1,2,17014*,-2,-7,4,-1
Cc1ccc(NC(=O)CCn2c(=O)[nH]c3ccsc3c2=O)cc1C,4,4426,-7,-18,1,-2
CC(CCC(C)OC(=O)c1ccccc1C(=O)O)OC(=O)c1ccccc1C(=O)O (stereo not drawn),-4,3882,-3,15,-10,4
CCN(CC)C(=O)CSc1nnc(COc2ccc(OC)cc2)n1N,1,3228,-1,6,15,-6
SMILES,3CLpro inhibitor,Bead autofluor,BoNT A protease,BoNT F protease,CCHF vOTU inh,Anthrax LF prot
CC(C)CC(=O)c1c[nH]c(C(=O)NCCCn2ccnc2)c1,2,19657*,1,2,-1,-2
CN1OC[C@@H]2CN(C(=S)NCCc3ccccc3)[C@H](c3ccccc3Br)C[C@@H]21,nt,5888,0,-8,-1,-6
Cc1ccc(S(=O)(=O)NNC(=S)NCC2CCCO2)cc1 (stereo not drawn),-11,3943,5,8,2,12
COc1cc(C(=O)OCC(=O)N2CCCC2)cc2c1OCCO2,nt,5788,2,4,-5,-5
COc1cc(-c2[nH]nc3c2C(c2ccoc2)C(C#N)=C(N)O3)cc(OC)c1OC (stereo not drawn),2,2760,0,-11,11,-5
Cc1ccc(CNC(=O)c2cc(C)nn2-c2ccccc2)cc1,-3,4071,0,1,5,-2
CC1=NN(c2ccc(C(=O)OC(C)C)cc2)C(=O)/C1=C\C=C\c1ccco1,-5,19581*,2,-2,-4,-5
COc1ccc(N(CC(O)CN2C(=O)NC(C)(C)C2=O)S(=O)(=O)c2ccccc2)cc1 (stereo not drawn),0,23290*,-1,-2,-1,0
CC(C)Cc1nnc(NC(=O)CSc2nc(-c3ccccc3)cc(=O)[nH]2)s1,0,2103,0,-2,12,1
Cc1onc(-c2ccccc2Cl)c1C(=O)N1CCN(c2cccc(Cl)c2)CC1,nt,5142,0,-9,6,2
COCCn1c(C)cc(C(=O)COC(=O)CCc2ccc(S(=O)(=O)N3CCOCC3)cc2)c1C,2,22125*,?,-2,10,-3
COc1ccc(C(=O)N2CCCC(c3nc(-c4cccs4)no3)C2)cc1OC (stereo not drawn),5,25010*,-4,-7,-11,-1
CC(C)CCn1c(CN2CCN(Cc3ccccc3)CC2)nc2c1c(=O)n(C)c(=O)n2C,-2,20587*,?,-1,14,3
COC(=O)c1ccccc1Nc1ccccc1,-1,4349,-1,-10,34*,1
CC(C)n1cc(/C=C2\NC(=O)N(c3cccc(Cl)c3)C2=O)c2ccccc21,-4,19627*,?,-1,-1,-3
O=C(C[C@H]1C/C=C\CC[C@H](Cc2ccc(F)cc2)C(=O)OC[C@@H](Cc2c[nH]c3ccccc23)NC1=O)NCCO,nt,3608,0,-3,-3,0
COc1ccc(NC(=O)c2ccc(CNc3c(N4CCCC4)c(=O)c3=O)cc2)cc1Cl,-3,3903,0,2,-3,3
O=C(NCc1cccc(Cl)c1)c1cccnc1,0,18154*,?,-9,-6,-2
O=c1[nH]c(N/N=C/c2ccccc2)nc2ccccc12,0,16682*,-2,-3,-78,-4
Cc1cc(C(=O)NCc2ccccc2)c(=O)[nH]c1C,5,23927*,-4,-6,-38,-8
CC1CCCN(S(=O)(=O)c2ccc(NC(=O)CN3CCN(C)CC3)cc2)C1 (stereo not drawn),2,16136*,0,-2,8,1
COc1ccc(/C(O)=C2/C(=O)C(=O)N(CCCN(C)C)C2c2cccc(Cl)c2)cc1OC (stereo not drawn),5,2534,-1,-7,34*,0
O=C(/C=C/c1cccs1)NCc1ccccc1,0,4066,0,-5,0,-1
CCOC(=O)N1CCN(C(=O)COc2ccc(S(=O)(=O)Nc3ccc(OCC)cc3)cc2)CC1,-6,17078*,?,-6,23,-8
COCc1cc(C)nc(N2CCN(Cc3ccccc3)CC2)c1C#N,0,4486,1,18,8,-1
